Measurements published in PubChem BioAssay AID624459 (National Center for Advancing Translational Sciences (NCATS), 2012).
Calls of active or inactive are those of the source. No rule for the calls is given here.

Experiment: HTS Assay for Allosteric Antagonists of the Human D2 Dopamine Receptor: Hit Validation in Parental Cell Line

Q: Which outcome does the source give for `NCCc1ccc(O)c(O)c1` here?
A: inactive
